According to PubChem BioAssay (NCATS):
Values without a mark were called inactive. The rule behind the calls is not given here.
Potency is the fitted concentration of half-maximal effect.

These compounds were tested on HIV-1 nucleocapsid protein NCp7 (binding to TG oligonucleotide) (assay: HIV Nucleocapsid (AID 346;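 note: potency is for inhibitors that block NC binding and lower polarization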)). Conditions: HIV-1 NC / fluorescein-TGTGTGTG probe, fluorescence polarization.
Summary of the method: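 10 nM TG4xF probe with 100 nM nucleocapsid protein in high-salt Hepes pH 7.5 (250mM NaCl) containing 1uM ZnCl2 and reducing agents. Compound inhibition of binding was read as fluorescein polarization after 1 hr at room temperature.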
Compound `Cn1cccc1C(=O)N1CCC2(CC1)CN(Cc1cc(C(F)(F)F)cc(C(F)(F)F)c1)C2` has a Potency greater than 20 µM. In the case of `COCCn1c(=O)cnc2cnc(N3CCN(C)CC3)nc21`, the Potency is reported as greater than 20 µM. In the case of `COC(=O)N1CCC2(CCN(Cc3ccccc3OC)CC2)CC1`, the Potency is reported as greater than 20 µM. `CCNc1ncc2nc(-c3ccccc3)c(=O)n(C)c2n1` showed a Potency greater than 20 µM. In the case of `CC(C)NC(=O)N1CCCC2(CCN(C(=O)c3cc(C(F)(F)F)cc(C(F)(F)F)c3)CC2)C1`, the Potency is reported as greater than 20 µM. `Cc1noc(C)c1-c1cc(N(C)C)ncn1` was tested, and the Potency was greater than 20 µM. Work on `FC(F)(F)c1ccccc1-c1ccc2ncnc(NC3CCNCC3)c2c1` yielded a Potency greater than 20 µM. `N#Cc1cccc(NC(=O)N2CC3(CCN(C(=O)c4cc(C(F)(F)F)cc(C(F)(F)F)c4)CC3)C2)c1` gave a Potency greater than 20 µM. `COc1ccc2[nH]cc(CCNc3ccnc(-c4c(C)noc4C)n3)c2c1` showed a Potency greater than 20 µM. Work on `COc1ccccc1-c1nccc(NCc2cccs2)n1` yielded a Potency greater than 20 µM. In the case of `CN(C)c1ccc(-c2ccc3ncnc(-n4ccnc4)c3c2)cc1`, the Potency is reported as greater than 20 µM. In the case of `CCNc1ncc2nc(-c3ccc(F)cc3)c(=O)n(-c3ccc(OC)cc3)c2n1`, the Potency is reported as greater than 4 µM. With `COc1ccc(C(=O)N2CCC[C@@]3(CCN(Cc4ccncc4)C3)C2)cc1` the Potency was greater than 20 µM. For `COc1ccc(CNc2ncncc2-c2ccc(N(C)C)cc2)c(OC)c1`, the Potency was greater than 20 µM. `Cc1nc2cnc(N3CCN(C)CC3)nc2n(C)c1=O` showed a Potency greater than 20 µM. Compound `CN(C)c1ncc2nc(-c3cccs3)c(=O)n(-c3ccccc3)c2n1` has a Potency greater than 4 µM. With `COc1cccc(-c2ccc3ncnc(NCc4cnc(C)cn4)c3c2)c1` the Potency was greater than 20 µM. `Cc1nc2cnc(OCc3ccccc3)nc2n(CCC#N)c1=O` showed a Potency greater than 20 µM. `N#Cc1cccc(NC(=O)N2CC[C@@]3(CCCN(S(=O)(=O)c4ccccc4)C3)C2)c1` was tested, and the Potency was greater than 20 µM. `N#Cc1cccc(-c2cc(-n3ccnc3)ncn2)c1` was tested, and the Potency was greater than 20 µM. `O=C(Nc1cccc(F)c1)N1CCCC2(CCNCC2)C1` gave a Potency greater than 4 µM. `CS(=O)(=O)Nc1cccc(-c2cc(NCc3ccccc3)ncn2)c1` gave a Potency greater than 20 µM. With `COc1cccc(-c2cncnc2NCCc2cnc[nH]2)c1` the Potency was greater than 20 µM. Work on `CN(C)c1ncc2nc(CCc3ccccc3)c(=O)n(Cc3cccs3)c2n1` yielded a Potency greater than 20 µM. `COCCn1c(=O)c(-c2ccc(F)cc2)nc2cnc(OC)nc21` gave a Potency greater than 20 µM. Compound `Cn1c(=O)c(-c2cccs2)nc2cnc(Oc3ccccc3)nc21` has a Potency greater than 20 µM. Compound `COc1ccc(C(=O)N2CCC3(CCN(C(=O)Nc4cccc(F)c4)CC3)CC2)cc1` has a Potency greater than 20 µM. `COc1ccc(C(=O)N2CCC3(CCCN(Cc4nccs4)C3)CC2)cc1` was tested, and the Potency was greater than 20 µM. For `COc1cccc(Cn2c(=O)c(-c3cccs3)nc3cnc(OCc4ccccc4)nc32)c1`, the Potency was greater than 20 µM. Compound `O=c1cnc2cnc(N3CCOCC3)nc2n1Cc1cccs1` has a Potency greater than 20 µM. In the case of `CS(=O)(=O)N1CCC2(CCCN(c3ccccn3)C2)CC1`, the Potency is reported as greater than 20 µM. For `O=C(c1csnn1)N1CCC2(CC1)CCN(c1ccccc1)CC2`, the Potency was greater than 20 µM. For `CC(C)NC(=O)N1CC[C@@]2(CCCN(C(=O)c3ccncc3)C2)C1`, the Potency was greater than 20 µM. `O=c1c(-c2cccc(F)c2)nc2cncnc2n1Cc1ccc(F)cc1` showed a Potency greater than 20 µM. Work on `COc1ccccc1-c1nc(N(C)C)c2ccccc2n1` yielded a Potency greater than 20 µM. For `c1cncc(CNc2nc(-c3ccc4c(c3)OCO4)nc3ccccc23)c1`, the Potency was greater than 20 µM. Work on `COCCn1c(=O)c(-c2ccc(F)cc2)nc2cnc(Oc3ccccc3)nc21` yielded a Potency greater than 20 µM. For `COCCn1c(=O)c(-c2ccc(OC)cc2)nc2cnc(N3CCNCC3)nc21`, the Potency was greater than 20 µM. `CN1CCN(c2ncc3nc(-c4ccc(F)cc4)c(=O)n(Cc4cccs4)c3n2)CC1` gave a Potency greater than 20 µM. Work on `O=C(c1cnccn1)N1CCC2(CCCN(Cc3nccs3)C2)CC1` yielded a Potency greater than 20 µM.
